The source of these data is PubChem BioAssay (NCI).

SMILES strings stand for the structures. About 83,000 compounds went through this panel and 20% of them were active in at least one assay; those are over-represented in the sample as a whole.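 48-hour exposure, single concentration, 96-well plates; percent growth endpoint where 0 means no net growth. Active: below 10.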 A number with no mark means an inactive call. The source made the active and inactive calls.

Test in all cases: NCI-60 one-dose screen, 48 h (100 = growth as untreated, 0 = no growth, -100 = all killed)
For one assay, the system named is SK-MEL-2 melanoma. As to conditions: 10 µM unless noted.
For another assay, the system named is EKVX NSCLC. To be noted: 10 µM unless noted.
Another assay has as its system SN12C renal. As to conditions: 10 µM unless noted.
The test system of the next assay is UO-31 renal. As to conditions: 10 µM unless noted.
Another assay deals with A498 renal. To be noted: 10 µM unless noted.
Another assay relates to CCRF-CEM leukemia. As to conditions: 10 µM unless noted.
In another assay the test system is MOLT-4 leukemia. To be noted: 10 µM unless noted.
The subject of the next assay is SR leukemia. To be noted: 10 µM unless noted.
Another assay has as its system RPMI-8226 leukemia. To be noted: 10 µM unless noted.
The subject of another assay is OVCAR-8 ovarian. To be noted: 10 µM unless noted.
The subject of another assay is OVCAR-5 ovarian. As to conditions: 10 µM unless noted.
The next assay has as its system OVCAR-4 ovarian. To be noted: 10 µM unless noted.
The subject of the next assay is SK-OV-3 ovarian. As to conditions: 10 µM unless noted.
Another assay has as its system IGROV1 ovarian. To be noted: 10 µM unless noted.
Another assay concerns OVCAR-3 ovarian. To be noted: 10 µM unless noted.
The subject of the next assay is HS 578T breast. As to conditions: 10 µM unless noted.
For another assay, the system named is NCI/ADR-RES ovarian. As to conditions: 10 µM unless noted.
The next assay relates to TK-10 renal. As to conditions: 10 µM unless noted.
Another assay has as its system ACHN renal. As to conditions: 10 µM unless noted.
The next assay has as its system CAKI-1 renal. As to conditions: 10 µM.

Take `Cc1cccc(CC(=O)c2ccccc2)n1`: the growth is 96.7% with SK-MEL-2 melanoma; 79.2% in the assay with EKVX NSCLC; 94.5% in the assay on SN12C renal; 81.5% in the assay on UO-31 renal; 74.3% with A498 renal; 71.8% in the assay on CCRF-CEM leukemia. The growth with MOLT-4 leukemia was 90.5%; in the assay on SR leukemia it was 94.4%; with RPMI-8226 leukemia it was 89.4%; in the assay on OVCAR-8 ovarian it was 91.8%; in the assay with OVCAR-5 ovarian it was 83.8%; in the assay with OVCAR-4 ovarian, 90%. The growth with SK-OV-3 ovarian was 92.2%; with IGROV1 ovarian, 97%; with OVCAR-3 ovarian, 105%; in the assay on HS 578T breast, 91%; with NCI/ADR-RES ovarian, 75.7%.

Take `COc1ccc(-c2nnc(SCC(=O)Nc3ccc(C(=O)/C=C/c4ccc(Cl)cc4)cc3)o2)cc1OC`: the growth with SK-MEL-2 melanoma is 72%; with EKVX NSCLC, 80.2%; in the assay with SN12C renal it was 47.8%; in the assay with UO-31 renal it was 72.3%; in the assay on A498 renal, 88.7%; in the assay with CCRF-CEM leukemia, 65.1%. In addition, the growth is 41.1% in the assay with MOLT-4 leukemia; 24.2% in the assay with SR leukemia; 59.4% with RPMI-8226 leukemia; 37.4% in the assay with OVCAR-8 ovarian; 90.5% in the assay on OVCAR-5 ovarian; -17.1% (active) in the assay on OVCAR-4 ovarian. For the same compound, the growth in the assay with SK-OV-3 ovarian is 87.4%; with IGROV1 ovarian it was 70.4%; in the assay with OVCAR-3 ovarian it was 106%; with HS 578T breast, 102%; with NCI/ADR-RES ovarian, 38.4%.

Take `COc1ccc(-c2[nH]c3ccccc3c2/C=C(\C#N)S(=O)(=O)c2ccccc2)cc1`: the growth in the assay on SK-MEL-2 melanoma was 76.5%; with EKVX NSCLC, 14.1%; in the assay with SN12C renal, 42.2%; in the assay on TK-10 renal it was 91.7%; in the assay with ACHN renal, 51%; in the assay with CAKI-1 renal it was -14.3% (active). Further, the growth in the assay on A498 renal was 2.31% (active); in the assay with CCRF-CEM leukemia, 8.07% (active); with MOLT-4 leukemia it was 6.08% (active); in the assay with SR leukemia, 1.93% (active); with OVCAR-8 ovarian, 44.4%; with OVCAR-5 ovarian it was 32.2%. In addition, the growth with OVCAR-4 ovarian was -14.3% (active); in the assay with SK-OV-3 ovarian, 29.2%; with IGROV1 ovarian, 32.7%; with HS 578T breast, 23.8%; in the assay on NCI/ADR-RES ovarian, 0.134% (active).

With `C=C1C(=O)O[C@H]2[C@H]1CC/C(C(=O)NCCOCCOCC(=O)Nc1ccc(OC)c(C(N)=O)c1O)=C\CC[C@@]1(C)O[C@@H]21`, the growth with SK-MEL-2 melanoma was 82.1%; with EKVX NSCLC, 95.7%; with SN12C renal, 94.3%; in the assay with UO-31 renal, 87.3%; with A498 renal, 105%; in the assay with CCRF-CEM leukemia it was 64.6%. For the same compound, the growth in the assay with MOLT-4 leukemia is 66.2%; in the assay on SR leukemia it was 75.3%; with RPMI-8226 leukemia it was 97.2%; with OVCAR-8 ovarian, 89.8%; with OVCAR-5 ovarian, 96.4%; in the assay on OVCAR-4 ovarian it was 101%. For the same compound, the growth in the assay on SK-OV-3 ovarian is 91.6%; in the assay with IGROV1 ovarian it was 98.8%; in the assay on OVCAR-3 ovarian it was 84.3%; in the assay on HS 578T breast, 93%; in the assay on NCI/ADR-RES ovarian it was 104%.

Consider `CC(=O)N1N=C2N(Cc3ccccc3)C(=O)c3c(sc4c3CCCC4)N2C1c1cn(-c2ccccc2)nc1-c1ccc(Cl)cc1` (configuration not stated), for which the growth in the assay with SK-MEL-2 melanoma was 98%; in the assay on EKVX NSCLC, 87.9%; in the assay on SN12C renal, 103%; with TK-10 renal, 102%; in the assay with ACHN renal, 96.6%; in the assay with CAKI-1 renal, 101%. The growth in the assay with A498 renal is 103%; with CCRF-CEM leukemia, 92.4%; with MOLT-4 leukemia, 86.3%; in the assay with RPMI-8226 leukemia, 87.9%; in the assay on OVCAR-8 ovarian it was 100%; with OVCAR-5 ovarian it was 101%. In addition, the growth with OVCAR-4 ovarian is 115%; in the assay on SK-OV-3 ovarian, 88%; in the assay on OVCAR-3 ovarian it was 101%; with HS 578T breast, 93%; in the assay with NCI/ADR-RES ovarian, 100%.

`CCCCCCCCCCCCCCCCNc1ccccc1`: the growth was 90% in the assay with SK-MEL-2 melanoma; 106% in the assay with EKVX NSCLC; 70.7% in the assay with SN12C renal; 57.9% with UO-31 renal; 114% with A498 renal; 44.4% in the assay with CCRF-CEM leukemia. Further, the growth with MOLT-4 leukemia is 43.1%; in the assay with SR leukemia, 75.1%; in the assay on RPMI-8226 leukemia, 52.5%; with OVCAR-8 ovarian, 91.8%; with OVCAR-5 ovarian, 115%; with OVCAR-4 ovarian, 105%. The growth with SK-OV-3 ovarian was 103%; in the assay with IGROV1 ovarian, 91.6%; with OVCAR-3 ovarian it was 104%; in the assay with HS 578T breast, 108%; in the assay on NCI/ADR-RES ovarian it was 104%.

Regarding `Cc1c(Cl)ccc2c(C(=O)Cl)cc(-c3ccccc3)nc12`, the growth was 106% in the assay on SK-MEL-2 melanoma; 95.6% in the assay with EKVX NSCLC; 99.9% with SN12C renal; 90.1% with UO-31 renal; 84.4% in the assay on A498 renal; 88.1% in the assay with CCRF-CEM leukemia. Also, the growth was 96.2% in the assay with MOLT-4 leukemia; 91.8% in the assay with SR leukemia; 92.2% with RPMI-8226 leukemia; 99.7% with OVCAR-8 ovarian; 97.1% in the assay with OVCAR-5 ovarian; 88.5% in the assay with OVCAR-4 ovarian. For the same compound, the growth was 99.4% in the assay with SK-OV-3 ovarian; 107% in the assay on IGROV1 ovarian; 104% in the assay on OVCAR-3 ovarian; 98.9% in the assay with HS 578T breast; 101% in the assay on NCI/ADR-RES ovarian.

Turning to `NS(=O)(=O)c1ccc(Nc2nc(O)c(/C=C3\C=Nc4ccccc43)s2)cc1`, the growth in the assay on SK-MEL-2 melanoma is 103%; with EKVX NSCLC it was 98.2%; in the assay on SN12C renal it was 91.1%; in the assay with UO-31 renal, 70.7%; in the assay on A498 renal, 106%; with CCRF-CEM leukemia it was 85.6%. The growth with MOLT-4 leukemia was 95.4%; in the assay on SR leukemia, 99.2%; in the assay with RPMI-8226 leukemia it was 95%; in the assay on OVCAR-8 ovarian it was 94.5%; with OVCAR-5 ovarian, 111%; with OVCAR-4 ovarian, 125%. In addition, the growth in the assay on SK-OV-3 ovarian is 102%; in the assay with IGROV1 ovarian, 92.5%; in the assay with OVCAR-3 ovarian, 102%; in the assay on HS 578T breast, 87.5%; with NCI/ADR-RES ovarian, 101%.

For the compound `CC1CCC(C(C)C)C(NN)C1` (configuration not stated), the growth with SK-MEL-2 melanoma was 101%; with EKVX NSCLC, 102%; with SN12C renal, 102%; with UO-31 renal, 88.8%; with A498 renal, 105%; in the assay with CCRF-CEM leukemia, 89.5%. The growth in the assay with MOLT-4 leukemia is 65.9%; in the assay with SR leukemia it was 103%; with RPMI-8226 leukemia it was 104%; in the assay on OVCAR-8 ovarian it was 92.8%; in the assay on OVCAR-5 ovarian it was 107%; with OVCAR-4 ovarian, 111%. Besides, the growth was 91.8% with SK-OV-3 ovarian, 109% in the assay with IGROV1 ovarian, 102% in the assay with HS 578T breast and 106% with NCI/ADR-RES ovarian.
